{
  "source": "PubChem BioAssay (NCI)",
  "note": "About 83,000 compounds went through this panel and 20% of them were active in at least one assay; those are over-represented in the sample as a whole.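 Testing used 96-well plates and a 48-hour single-concentration exposure. Example: -40 means 40% of the starting cells died.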 Calls of active or inactive are those of the source. Rule for the calls: active = growth percent below 10; inactive = the rest.",
  "data": [
    {"system": "SK-MEL-2 melanoma", "assay": "NCI-60 one-dose screen, 48 h (100 = growth as untreated, 0 = no growth, -100 = all killed)", "conditions": "10 µM unless noted", "values": [
      {"smiles": "Cc1ccc(-c2nc(C#N)c(S(=O)(=O)N3CCN(S(=O)(=O)c4ccc(Cl)cc4)CC3)o2)cc1", "growth": "95.7% (inactive)"},
      {"smiles": "CCOC(=O)C1=C(N)N(c2ccccc2)C2=C(C(=O)CC(C)(C)C2)C1c1ccccc1Cl", "note": "(centres undefined)", "growth": "57.7% (inactive)"},
      {"smiles": "Cc1ccc(C(=O)NN2C(=O)/C(=C/C=C/c3ccc([N+](=O)[O-])o3)SC2=S)cc1", "growth": "-89.8% (active)"},
      {"smiles": "CCCS(=O)(=O)N1CCCC(C(=O)Nc2nc3ccc(NC(=O)c4ccc(F)c(OC)c4F)cc3s2)C1", "note": "(centres undefined)", "growth": "49.7% (inactive)"},
      {"smiles": "O=C1CC(Sc2n[nH]c(-c3ccncc3)n2)C(=O)N1c1ccc(Br)cc1", "note": "(centres undefined)", "growth": "116% (inactive)"},
      {"smiles": "COc1ccc(NC(=O)Nc2ccc(OCc3ccc(F)cc3)cc2)cc1", "growth": "96.8% (inactive)"},
      {"smiles": "COc1ccc(/C=C/c2nc3ccccc3n3c(-c4ccc(Cl)cc4)nnc23)cc1", "growth": "99.8% (inactive)"},
      {"smiles": "CC1(C)CC[C@]2(C(=O)O)CC[C@]3(C)C(=CCC4[C@@]5(C)C[C@@H](O)[C@@H]6OC(c7ccccc7Br)OC[C@@]6(C)C5CC[C@]43C)C2C1", "note": "(some centres undefined)", "growth": "-1.06% (active)"},
      {"smiles": "CC(=O)OCC1OC(OC2C(COC(C)=O)OC(n3cc(COc4ccc5ccc(=O)oc5c4)nn3)C(OC(C)=O)C2OC(C)=O)C(OC(C)=O)C(OC(C)=O)C1OC(C)=O", "note": "(centres undefined)", "growth": "113% (inactive)"},
      {"smiles": "COc1ccc(Cc2nn(CC(=O)N/N=C/c3ccc(F)cc3)c(=O)c3c(C)noc23)cc1", "growth": "70.5% (inactive)"},
      {"smiles": "O=C(c1ccccc1)C(c1c[nH]c2ccccc12)c1c[nH]c2ccccc12", "growth": "71.9% (inactive)"},
      {"smiles": "N=C1N=C(SCc2nc3ccccc3[nH]2)NC(=O)/C1=C/c1ccc(Cl)cc1", "growth": "105% (inactive)"},
      {"smiles": "Cn1cc(-c2cc3nc(-c4c[nH]c5ccc(Cl)cc45)cc(N)n3n2)c2ccccc21", "growth": "-89.8% (active)"},
      {"smiles": "CC1(C)CC[C@]2(C(=O)O)CC[C@]3(C)C(=CCC4[C@@]5(C)C[C@@H](O)[C@@H]6OC(c7ccco7)OC[C@@]6(C)C5CC[C@]43C)C2C1", "note": "(some centres undefined)", "growth": "-23.4% (active)"},
      {"smiles": "COc1ccc(C2CC(c3ccc(S(=O)(=O)NCCNc4nc(Nc5ccc(F)cc5)nc(N(C)C)n4)cc3)=Nc3c(N)nc(N)nc3N2)cc1", "note": "(centres undefined)", "growth": "107% (inactive)"},
      {"smiles": "O=C(Nc1ccccc1)N1CCN(c2cc(-c3cn(-c4ccccc4)nc3-c3cccc(O)c3)ccn2)CC1", "growth": "57.4% (inactive)"},
      {"smiles": "CNS(=O)(=O)c1ccc(Nc2ccc(C(F)(F)F)cc2)c(-c2cn(C)cn2)c1", "growth": "63.8% (inactive)"},
      {"smiles": "CCS(=O)(=O)N1CCCC(C(=O)Nc2nc3ccc(NC(=O)c4ccc(F)c(OC)c4F)cc3s2)C1", "note": "(centres undefined)", "growth": "61.1% (inactive)"},
      {"smiles": "COc1ccc(CCC2c3c(cc4c(c3OC)OCO4)CCN2C)cc1", "note": "(centres undefined)", "growth": "-62.7% (active)"},
      {"smiles": "Nc1nc(-c2ccccc2)c(N=Nc2ccc([N+](=O)[O-])cc2Cl)s1", "growth": "43.4% (inactive)"},
      {"smiles": "CN(C)c1nc(NCCNS(=O)(=O)c2ccc(C3=Nc4c(N)nc(N)nc4NC(c4ccccc4)C3)cc2)nc(Nc2ccc(F)cc2)n1", "note": "(centres undefined)", "growth": "68.6% (inactive)"},
      {"smiles": "N/C(=N\\c1nc2ccccc2s1)NC(=O)Nc1ccc(Cl)cc1Cl", "growth": "-49.9% (active)"},
      {"smiles": "CCCCn1c(O)c(N=Nc2nc(-c3cc4ccccc4oc3=O)cs2)c2cc(Br)ccc21", "growth": "116% (inactive)"},
      {"smiles": "Cc1cccc(-c2nc(Nc3cccc(S(N)(=O)=O)c3)c3ccccc3n2)c1", "growth": "66.6% (inactive)"},
      {"smiles": "Cn1cc(-c2cc(N)n3nc(-c4cn(C)c5ccccc45)cc3n2)c2cc(Br)ccc21", "growth": "-84.5% (active)"},
      {"smiles": "COc1cc2c(c(OC)c1OC)C(=O)CC(c1cccc(NC(=O)c3cc(NC(=O)[C@H](C)N)ccc3Cl)c1)O2", "note": "(some centres undefined)", "growth": "33.5% (inactive)"},
      {"smiles": "C#CCOc1cc(N(CC)CC)ccc1C(C(=O)NC(C)(C)C)N(C(=O)C1CCc2cc(F)ccc2O1)c1cc(C)cc(C)c1", "note": "(centres undefined)", "growth": "-14.6% (active)"},
      {"smiles": "Cc1ccc(C2=NN(c3nc(-c4cc5ccccc5oc4=O)cs3)C(c3ccc(C)cc3)C2)cc1", "note": "(centres undefined)", "growth": "104% (inactive)"},
      {"smiles": "Cn1cc(-c2nc(N)nnc2-c2c[nH]c3ccc(F)cc23)c2cc(Br)cnc21", "growth": "-27.7% (active)"}
    ]}
  ]
}
